This is part of a sample that, as a whole, favours compounds with a hit. Of some 83,000 tested, about 20% had one in any assay.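 Single-dose data. Exposure time 48 hours. Values below 10 considered active.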 Active and inactive are the calls of the source.
Legend:
Assay in all cases: NCI-60 one-dose screen, 48 h (100 = growth as untreated, 0 = no growth, -100 = all killed)
Settings in all cases: 10 µM unless noted
HCT-15 colon = tested on: HCT-15 colon
HT29 colon = tested on: HT29 colon
SNB-75 CNS = tested on: SNB-75 CNS
SNB-19 CNS = tested on: SNB-19 CNS
PC-3 prostate = tested on: PC-3 prostate
SK-MEL-5 melanoma = tested on: SK-MEL-5 melanoma
UACC-62 melanoma = tested on: UACC-62 melanoma
LOX IMVI melanoma = tested on: LOX IMVI melanoma
SK-MEL-28 melanoma = tested on: SK-MEL-28 melanoma

Measured: growth

COc1ccc(-c2nc3ccc(-c4nc5ccc(N6CCN(c7ccccc7)CC6)cc5[nH]4)cc3[nH]2)cc1OC
active: HT29 colon -91% | SNB-19 CNS -1.62% | PC-3 prostate -31.5% | LOX IMVI melanoma -91.8% | SK-MEL-28 melanoma -47.5%
inactive: HCT-15 colon 15.8% | SNB-75 CNS 45.6% | SK-MEL-5 melanoma 43.4% | UACC-62 melanoma 41.6%

COc1cc2nc(N3CCCC3)nc(NCc3ccccc3)c2cc1OC
active: HCT-15 colon 6.07%
inactive: HT29 colon 18.7% | SNB-75 CNS 69.1% | SNB-19 CNS 95.6% | PC-3 prostate 67.2% | SK-MEL-5 melanoma 67.8% | UACC-62 melanoma 97.3% | LOX IMVI melanoma 10% | SK-MEL-28 melanoma 57%

O=C1/C(=C/c2cn(-c3ccccc3)nc2-c2ccccc2)SC(=S)N1CCc1ccccc1
inactive: HCT-15 colon 106% | HT29 colon 104% | SNB-75 CNS 71.9% | SNB-19 CNS 99% | PC-3 prostate 100% | SK-MEL-5 melanoma 101% | UACC-62 melanoma 98% | LOX IMVI melanoma 99.3% | SK-MEL-28 melanoma 118%

Source: PubChem BioAssay (NCI)
